Screening results: PubChem, several laboratories
In the library only some 1.5% were active in any assay of this set; here they are far more common.
DUSP3 inh: VHR1 phosphatase inhibitors, primary screen, biochemical, absorbance, uHTS. Dual specificity protein phosphatase 3 (Homo sapiens), P51452. AID 1654, 2009. inhibition, % at 13.3 µM. 290,000 compounds, 0.52% hits. recombinant VHR phosphatase, pNPP absorbance; in the data active = inhibition above about 50%
Target sequence (P51452 whole entry, looked up): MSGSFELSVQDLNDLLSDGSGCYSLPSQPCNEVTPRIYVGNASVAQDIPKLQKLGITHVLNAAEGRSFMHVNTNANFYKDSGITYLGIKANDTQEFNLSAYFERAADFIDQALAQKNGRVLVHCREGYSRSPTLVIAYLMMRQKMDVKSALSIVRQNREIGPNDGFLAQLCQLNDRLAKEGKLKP
CCHFV vOTU inh: CCHFV vOTU protease inhibitors, primary screen, biochemical, Pep-AMC substrate, fluorescence; Crimean-Congo hemorrhagic fever virus L polyprotein viral ovarian tumor (vOTU) protease …; inhibition, % at 11.5 µM; 370,000 compounds, 0.55% hits; AID 651958, 2012; in the data active = inhibition above about 30%; also: 0% = vehicle wells with enzyme and 100% = no enzyme wells
3CLpro inhibitor: SARS-CoV 3CLpro protease inhibitors, primary screen, biochemical, quenched FRET; inhibition, % at 6 µM; recombinant SARS-CoV 3CLpro, quenched FRET peptide cleavage; AID 1706, 2009; 290,000 compounds, 0.14% hits; in the data active = inhibition above about 12%
RecA intein inh: Mtb RecA intein splicing inhibitors, primary screen, biochemical, fluorescence, HTS; 290,000 compounds, 0.75% hits; inhibition, % (concentration not given with the values); Protein RecA (Mycobacterium tuberculosis (strain ATCC 25618 / H37Rv)), P9WHJ3; cell-free RecA intein splicing; in the data active = inhibition above about 30%; inconclusive = no clear call, values can overlap the other calls;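 also: 0% = vehicle wells and 100% = reference inhibitor control wells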
GFP chromophore: counter-screen: blocks GFP chromophore formation, dose response, counter-screen, biochemical, fluorescence, homogeneous. shares compounds with RecA intein inh. cell-free GFP chromophore formation. EC50, µM. 2,100 compounds, 83% hits. AID 434968, 2010; call rule not given here
Active calls of the source: *; ? = inconclusive; nt = no result given.

SMILES	DUSP3 inh	CCHFV vOTU inh	3CLpro inhibitor	RecA intein inh	GFP chromophore
COc1cccc(NC(=S)/C(=C(\[O-])c2ccc(OC(F)F)cc2)[n+]2ccccc2)c1	13	10	0	37*	35*
CCCCNC(=O)C1(C)CCN1C(=O)c1ccc(OC)c(C(F)(F)F)c1 (stereo not given)	nt	4	nt	nt	nt
CCOC(=O)CCCCCC(=O)Nc1ccc2c(c1)C(=O)N([C@@H](C)CO)C[C@H](C)[C@H](CN(C)C(=O)Nc1ccc(C(F)(F)F)cc1)OCCCC[C@H](C)O2	nt	-4	nt	nt	nt
CCCCN(C=O)c1c(CC)nc2ccc(C(=O)N(C)Cc3ccco3)cn12	nt	-3	nt	nt	nt
CCOC(=O)c1nn(-c2ccccc2C)c(=O)c2c(N)scc12	37	19	0	48*	>38
O=C(Cc1ccccc1)c1c[nH]c(C(=O)C(Cl)(Cl)Cl)c1	10	3	-7	69*	37*
CCc1[nH]nc2c1C1(CCN(C(=O)c3ccccc3)CC1)C(C#N)=C(N)O2	-8	-3	1	67*	29*
C#CCN1C(=O)[C@@](O)(c2cccn2C)c2cc(F)ccc21	nt	18	nt	nt	nt
COc1ccccc1-c1cc(C(F)(F)F)nc(S(=O)(=O)CCCC(=O)N2CCOCC2)n1	8	6	-1	48*	16*
O=C(CCc1ccc(S(=O)(=O)N2CCOCC2)cc1)Nc1c(F)cccc1F	nt	5	nt	nt	nt
COc1cc(Cl)c(C)cc1NC(=O)COc1ccc(C)nc1[N+](=O)[O-]	nt	7	nt	nt	nt
O=C(NCCN1CCOCC1)C(=O)NCC1OCCN1S(=O)(=O)c1ccc(Cl)cc1 (stereo not given)	nt	4	nt	nt	nt
O=c1[nH]c(=O)n(-c2ccc(F)cc2)c(O)c1/C=C1\C=Nc2ccccc21	20	-8	5	0	nt
S=C1NCCC12C(=S)Nc1ccccc12 (stereo not given)	nt	-5	nt	37*	>38
N#CC1=C(N)Oc2n[nH]c(-c3ccccc3)c2C1c1ccsc1 (stereo not given)	-9	8	-1	86*	31*
COC(=O)c1[nH]c(=O)c2ccccc2c1O	-5	nt	0	81*	15*
CCc1nnc(NC(=O)c2nc(S(=O)(=O)Cc3ccc(C)cc3)ncc2Cl)s1	-26	10	-5	76*	20*
Cn1c(SCC(=O)NCC2CCCO2)ncc(C(=O)Nc2ccccc2)c1=O (stereo not given)	nt	-7	nt	46*	>38
O=C(NC1=C(Nc2ccc(Cl)cc2)C(=O)c2ccccc2C1=O)c1ccccc1	11	18	1	49*	25*
O=C1CN(C(=O)COC(=O)CNS(=O)(=O)/C=C/c2ccccc2)c2ccccc2N1	10	6	-1	0	nt
Cc1ccc2c(c1)C(=O)C(=O)N2CC1COc2ccccc2O1 (stereo not given)	-4	-5	7	6	nt
N=c1c2c(ncn1Cc1ccco1)Oc1ccc3ccccc3c1C2c1ccccc1 (stereo not given)	3	3	-7	30*	33*
CC(=O)N(Cc1ccc(F)cc1)C1=C(NCc2ccccc2)C(=O)c2ccccc2C1=O	-20	nt	3	77*	5.9*
Cc1ccc(S(=O)(=O)NCC2CCC(C(=O)NCCCN3CCOCC3)CC2)cc1 (stereo not given)	22	-4	1	1	>38
OC(CNCCC1C=Nc2ccccc21)Cn1c2ccc(Cl)cc2c2cc(Cl)ccc21 (stereo not given)	3	8	-2	48*	37*
SMILES	DUSP3 inh	CCHFV vOTU inh	3CLpro inhibitor	RecA intein inh	GFP chromophore
COc1c2ccoc2nc2c(OC)c(OCC(OC(C)=O)C(C)(C)O)ccc12 (stereo not given)	30	-65	-3	0	nt
COc1ccccc1-c1cn[nH]c(=S)n1	22	10	6	35*	>38
CCN(Cc1ccccc1)C(c1ccc(C)cc1)c1nnnn1C(C)(C)CC (stereo not given)	8	-5	4	30*	>38
CCOC(=O)Cc1nnc(Nc2ccc(C)cc2C)c2ccccc12	-3	-11	1	3	nt
CC(=O)c1[nH]c(C)c(C(=O)N2CCCC(Nc3cccc(F)c3)C2)c1C (stereo not given)	4	-4	-2	-1	nt
CC1=NN(c2ccc(Cl)c(C(=O)O)c2)C(=O)C1	13	16	1	95*	5.6*
N#CCCN(C(=O)COC(=O)CCC(=O)c1cccs1)c1ccccc1	nt	-11	nt	nt	nt
Cc1ccc(NC(=O)CSc2ncc(-c3ccccc3)n2C(=O)c2ccccc2)cc1	19	3	2	54*	1.2*
O=C1c2ccccc2-c2onc3ccc(Oc4ccccc4)c1c23	9	10	0	86*	0.81*
COc1ccc(/C=C2/C(=O)N(c3ccccc3)N=C2C)cc1	nt	nt	nt	69*	3.2*
COc1ccc(C2=NN(c3nc(C)cc(C)n3)C(=O)C2)cc1	39	-6	1	78*	6.9*
CC1(C)CC(=O)C(C=Nc2ccc(O)cc2)=C(O)C1	32	21	0	-6	nt
CCN(CC)CC(=O)Nc1sc(C)cc1C(=O)c1ccccc1	6	-5	-3	-1	nt
C=CCn1c(NC(=O)c2ccc(Br)o2)c(S(=O)(=O)c2ccccc2)c2nc3ccccc3nc21	-4	3	3	46*	31*
CC1=NN(c2ccc(S(=O)(=O)O)cc2Cl)C(=O)C1	16	13	2	82*	30*
Cc1cc(C)nc(/N=C(\N)Nc2ccc(S(=O)(=O)Nc3nccc(C)n3)cc2)n1	15	21	5	-11	nt
CNC(=S)N/N=C(\C)c1ccccc1	22	1	-3	1	nt
CCn1c(N)nc2c1c(=O)n(C)c(=O)n2C	-5	4	-1	-8	nt
COC(CN(C(=O)CCl)C(C(=O)NC1CCCCC1)c1ccc(Cl)cc1)OC (stereo not given)	7	8	-2	35*	34*
O=C(CCNS(=O)(=O)c1ccc(Br)cc1)NCCCSc1ccccc1	nt	1	nt	nt	nt
O=C(CCl)N1CCCC1c1ccc2c(c1)OCCO2 (stereo not given)	2	3	0	74*	33*
CC(=O)N(c1ccccc1)C(C)c1nc(C#N)c(C#N)nc1C (stereo not given)	39	-4	-2	62*	38*
CCOC(=O)/C=c1\s/c(=C(\C#N)C(N)=O)n(-c2ccccc2)c1=O	-4	11	-2	49*	24*
COc1ccc(CCN=C(N)NS(=O)(=O)c2ccc3ccccc3c2)cc1	-1	10	9	1	nt
CN(C(=O)c1ccc(NC(=O)Cc2ccc(NC(=O)C3CCCN(C(=O)C4CC4)C3)cc2)cc1)C1CC1 (stereo not given)	nt	-10	nt	nt	nt
O=C(Nc1ccc(C(=O)N2CCCC2)cc1)C1CCC1	nt	11	nt	nt	nt
Cc1[nH]nc2c1C(c1ccsc1)C(C#N)=C(N)O2 (stereo not given)	6	-8	2	83*	39*
CCOC(=O)c1nn(-c2ccccc2)c(=O)c2c(NC(C)=O)scc12	6	-3	0	-6	nt
